# PubChem BioAssay
# Values without a mark were called inactive. A call without a number means that no potency is given here. For some assays here: Potency and affinity values are given separately. The source made the active and inactive calls. Unless noted, no rule for the calls is given here.
# Experiments:
# [1] = antimalarial activity against Dd2 strain (AID 2302;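 active = growth inhibition above 50% at the single 2 µM test dose, taken to imply half-maximal potency below 2 µM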); conditions: P. falciparum Dd2 in RBCs, LDH growth readout, 72 h; at 2 µM; stronger effect = higher value
# [2] = human hepatoma cell viability loss – ATP luminescence, cytotoxicity control for P. falciparum antimalarial project, primary screen (AID 2303;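 active = inhibition above 50%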); conditions: HepG2 viability, 24-48 h, at 10 µM, stronger effect = higher value
# [3] = target: L-lactate dehydrogenase (Plasmodium falciparum (isolate CDC / Honduras)) (UniProt Q27743); assay: PfLDH activity inhibition – cell lysate, 3D7 strain, counter-screen for P. falciparum growth inhibition project (AID 2304); conditions: P. falciparum 3D7 crude extract, LDH APAD/NBT absorbance; at 2 µM; stronger effect = higher value
# [4] = inhibition of 3D7 malaria parasite growth – strain 3D7 (AID 2306); conditions: P. falciparum 3D7 erythrocytic growth, LDH absorbance, 72 h; at 2 µM; stronger effect = higher value
# [5] = target: Calcium-dependent protein kinase 1 (Plasmodium falciparum (isolate 3D7)) (UniProt P62344); assay: PfCDPK1 kinase inhibitors, biochemical, TCAMS library (AID 1159585; cut-off not given, nearly all actives have IC50 up to about 0.98 µM;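 also: inhibitors leave more ATP so luminescence rises with inhibition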); conditions: recombinant PfCDPK1, Kinase-Glo ATP depletion luminescence
# [6] = target: Plasmodium falciparum protein kinase 6 (PK6, PF3D7_1337100) (UniProt Q8IDW1); assay: PfPK6 kinase inhibitors, biochemical, TCAMS library (AID 1159586); conditions: recombinant PfPK6, Kinase-Glo ATP depletion luminescence
# [7] = target: Protein kinase 7 (PK7), Plasmodium falciparum 3D7 (PF3D7_0213400) (UniProt Q7YTF7); assay: inhibition of Plasmodium PK7 catalytic activity – biochemical, TCAMS antimalarial set, Kinase-Glo luminescence (AID 1159587); conditions: recombinant PfPK7, Kinase-Glo ATP depletion luminescence
# [8] = target: Calcium-dependent protein kinase 4 (Plasmodium falciparum (isolate 3D7)) (UniProt Q8IBS5); assay: PfCDPK4 kinase inhibitors, biochemical, TCAMS library (AID 1159588; cut-off not given, nearly all actives have IC50 up to about 0.91 µM); conditions: recombinant PfCDPK4, Kinase-Glo ATP depletion luminescence
# Chain of Calcium-dependent protein kinase 4 (Plasmodium falciparum (isolate 3D7)) (Q8IBS5 whole entry, looked up): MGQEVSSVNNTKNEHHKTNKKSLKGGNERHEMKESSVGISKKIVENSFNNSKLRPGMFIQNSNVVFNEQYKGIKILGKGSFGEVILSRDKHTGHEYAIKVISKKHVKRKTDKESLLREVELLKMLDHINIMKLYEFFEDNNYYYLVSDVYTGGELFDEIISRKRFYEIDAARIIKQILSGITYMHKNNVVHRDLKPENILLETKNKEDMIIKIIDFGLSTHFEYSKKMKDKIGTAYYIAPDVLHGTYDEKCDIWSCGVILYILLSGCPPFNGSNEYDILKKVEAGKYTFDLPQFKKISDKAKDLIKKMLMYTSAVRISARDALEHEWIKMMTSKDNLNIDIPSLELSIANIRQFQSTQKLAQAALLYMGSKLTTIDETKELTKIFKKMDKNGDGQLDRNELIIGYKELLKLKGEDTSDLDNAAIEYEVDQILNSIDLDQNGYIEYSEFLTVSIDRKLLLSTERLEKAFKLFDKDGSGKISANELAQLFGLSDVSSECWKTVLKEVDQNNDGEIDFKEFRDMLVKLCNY
# Chain of Plasmodium falciparum protein kinase 6 (PK6, PF3D7_1337100) (Q8IDW1 1-305): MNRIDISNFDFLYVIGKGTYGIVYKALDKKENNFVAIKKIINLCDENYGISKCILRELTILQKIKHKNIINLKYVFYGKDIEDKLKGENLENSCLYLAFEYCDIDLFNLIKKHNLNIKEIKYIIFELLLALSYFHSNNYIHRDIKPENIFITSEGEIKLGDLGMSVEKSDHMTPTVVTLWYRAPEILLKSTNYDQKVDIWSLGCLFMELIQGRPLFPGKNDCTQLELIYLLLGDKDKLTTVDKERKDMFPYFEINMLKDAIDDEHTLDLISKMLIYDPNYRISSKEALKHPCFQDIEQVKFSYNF
# Chain of L-lactate dehydrogenase (Plasmodium falciparum (isolate CDC / Honduras)) (Q27743 whole entry, looked up): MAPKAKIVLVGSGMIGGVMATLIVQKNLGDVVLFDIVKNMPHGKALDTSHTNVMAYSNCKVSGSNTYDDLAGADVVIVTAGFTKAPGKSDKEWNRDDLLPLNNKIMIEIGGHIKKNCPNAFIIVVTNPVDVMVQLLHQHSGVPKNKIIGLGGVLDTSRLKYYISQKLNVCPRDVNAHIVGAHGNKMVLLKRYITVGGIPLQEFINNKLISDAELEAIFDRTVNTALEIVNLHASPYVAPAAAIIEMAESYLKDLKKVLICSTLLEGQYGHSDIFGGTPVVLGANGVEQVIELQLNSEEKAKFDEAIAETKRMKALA
# Chain of Calcium-dependent protein kinase 1 (Plasmodium falciparum (isolate 3D7)) (P62344 whole entry, looked up): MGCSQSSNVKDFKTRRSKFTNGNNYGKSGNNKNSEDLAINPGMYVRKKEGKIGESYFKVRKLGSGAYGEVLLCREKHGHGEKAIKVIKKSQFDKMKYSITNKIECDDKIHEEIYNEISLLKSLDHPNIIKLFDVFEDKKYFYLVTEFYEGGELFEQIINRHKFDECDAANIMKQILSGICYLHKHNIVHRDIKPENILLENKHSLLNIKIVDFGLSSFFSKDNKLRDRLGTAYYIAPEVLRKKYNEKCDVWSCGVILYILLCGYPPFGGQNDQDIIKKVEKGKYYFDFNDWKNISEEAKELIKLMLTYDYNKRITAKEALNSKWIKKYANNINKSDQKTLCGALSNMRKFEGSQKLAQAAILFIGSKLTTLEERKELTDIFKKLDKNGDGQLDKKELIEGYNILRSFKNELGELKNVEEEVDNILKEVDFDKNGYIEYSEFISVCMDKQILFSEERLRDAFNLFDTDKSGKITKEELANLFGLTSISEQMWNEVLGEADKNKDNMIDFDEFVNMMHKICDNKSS
# Chain of Protein kinase 7 (PK7), Plasmodium falciparum 3D7 (PF3D7_0213400) (Q7YTF7 1-343): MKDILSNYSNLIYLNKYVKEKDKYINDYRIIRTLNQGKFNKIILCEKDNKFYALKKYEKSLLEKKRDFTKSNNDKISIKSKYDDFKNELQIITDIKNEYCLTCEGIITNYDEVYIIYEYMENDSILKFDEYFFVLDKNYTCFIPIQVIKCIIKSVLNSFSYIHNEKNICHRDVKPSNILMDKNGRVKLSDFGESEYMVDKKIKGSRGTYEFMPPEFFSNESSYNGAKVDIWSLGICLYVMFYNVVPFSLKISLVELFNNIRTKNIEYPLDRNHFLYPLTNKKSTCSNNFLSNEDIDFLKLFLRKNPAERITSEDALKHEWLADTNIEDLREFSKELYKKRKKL
Compound,growth inhibition [1],inhibition [2],inhibition [3],growth inhibition [4],outcome [5],outcome [6],outcome [7],outcome [8]
CCOc1ccc(C2CCN(CCN3CCC(NC(=O)c4ccc(-c5ccc(C(F)(F)F)cc5)cc4)CC3)CC2)c(OCC2CC2)c1,65% (active),13%,-9%,99% (active),inactive,inactive,inactive,inactive
COC(=O)c1cccc(CNCc2cccc(-c3cccc(-c4nc5ccc(C(F)(F)F)cc5[nH]4)c3)c2)c1,69% (active),7%,6%,102% (active),inactive,inactive,inactive,inactive
O=C(C=Cc1ccc(Cl)c(Cl)c1)NCCCCCN1CCCC(CCCNC(=O)c2sc3ccccc3c2Cl)C1 (stereo not given),32%,82% (active),-3%,88% (active),inactive,inactive,inactive,inactive
CC1(C)N=C(NC(=O)Nc2ccc([N+](=O)[O-])cc2)N=C(N)N1OCc1cccc2ccccc12,21%,35%,-3%,97% (active),inactive,inactive,inactive,inactive
Cc1ccc(NC(=O)c2ccc(CN3CCCN(CCC(C)C)CC3)cc2)cc1F,31%,40%,1%,91% (active),inactive,inactive,inactive,inactive
Cc1cc(N(C)C)nc(Nc2ccc(NC(=O)C(C)Oc3ccccc3)cc2)n1 (stereo not given),30%,2%,-1%,98% (active),inactive,inactive,inactive,inactive
C=CCC(C)n1ncc2c3c(N)nc(N)nc3ccc21 (stereo not given),95% (active),66% (active),-3%,93% (active),inactive,inactive,inactive,inactive
CCc1c[nH]c2c(N3CCCS3(=O)=O)cc(C(=O)N[C@@H](Cc3ccccc3)[C@H](O)CNC3CCCCC3)cc12,89% (active),6%,-7%,99% (active),inactive,inactive,inactive,inactive
COc1ccc(CNCCCCCCCNCc2ccc(Cl)c(Cl)c2)cc1Cl,18%,27%,4%,90% (active),inactive,inactive,inactive,inactive
O=C(/C=C/c1ccc(Cl)c(Cl)c1)NCCCCCN1CCCC(CCCNC(=O)Nc2ccc(C(F)(F)F)cc2)C1 (stereo not given),48%,58% (active),-4%,101% (active),inactive,inactive,inactive,inactive
O=C(Nc1ccc2c(c1)CNCC2)c1ccc(-c2ccc(Cl)cc2)cc1,28%,52% (active),6%,96% (active),inactive,inactive,inactive,inactive
CC1(CCCCN2CCC(Cc3ccccc3)CC2)C(=O)Nc2ccccc21 (stereo not given),28%,66% (active),-8%,100% (active),inactive,inactive,inactive,inactive
CCCCc1ccc2[nH]cc(C(=O)OCC)c(=O)c2c1,96% (active),3%,5%,95% (active),inactive,inactive,inactive,inactive
COc1ccc(C=CC(=O)Nc2ccc(N3CCCC3)cc2)cc1,9%,-1%,-1%,81% (active),inactive,inactive,inactive,inactive
c1ccc(OCCCCN2CCCCC2)cc1,1%,2%,-11%,95% (active),inactive,inactive,inactive,inactive
CNC(=O)Cc1ccc(C(=O)Nc2cccc(-c3cccc(-c4nc5c(C)cccc5[nH]4)c3)c2)cc1,53% (active),15%,0%,96% (active),inactive,inactive,inactive,inactive
CCCCCCn1c(Sc2ccc(C#N)c([N+](=O)[O-])c2)nnc1-c1cccc(Cl)c1,90% (active),17%,1%,96% (active),inactive,inactive,inactive,inactive
COc1cc(C)nc2ccc(NC(=O)c3cc([N+](=O)[O-])cc([N+](=O)[O-])c3)cc12,94% (active),-2%,2%,102% (active),inactive,inactive,inactive,inactive
Nc1ccc2nc(C=Cc3ccccc3)[nH]c2c1,89% (active),7%,1%,92% (active),inactive,inactive,inactive,inactive
COc1ccc2ncc(C#N)c(CCN3C[C@H](CNCc4ccccc4)[C@H](O)C3)c2n1,24%,3%,4%,91% (active),inactive,inactive,inactive,inactive

Compound,growth inhibition [1],inhibition [2],inhibition [3],growth inhibition [4],outcome [5],outcome [6],outcome [7],outcome [8]
O=C(Nc1ccccc1Cl)c1cc2ccccc2cc1O,72% (active),2%,-4%,94% (active),inactive,inactive,inactive,inactive
O=C(/C=C/c1cccc(Cl)c1)N1CCC(C(O)CN2CCC3(CC2)CN(C(=O)/C=C/c2cccc(Cl)c2)c2ccccc23)CC1 (stereo not given),38%,34%,0%,91% (active),inactive,inactive,inactive,inactive
COc1ccc(N2CCN(CCc3ccc(NC(=O)c4ccc([N+](=O)[O-])cc4)cc3)CC2)c(OC)c1,0%,45%,1%,83% (active),inactive,inactive,inactive,inactive
Cc1ccc(-c2ccc3c(c2)C=C(C(=O)NC2CCN(CCNC(=O)c4cccc(C(F)(F)F)c4)CC2)CCC3)cc1,56% (active),25%,-3%,100% (active),inactive,inactive,inactive,inactive
Cc1sc(N2CCN(C)CC2)nc1C(=O)Nc1ccc(F)cc1C(F)(F)F,63% (active),7%,4%,92% (active),inactive,inactive,inactive,inactive
COc1ccc2nccc(NC(=O)C3(O)CCC(NCc4ccc5c(c4)NCCS5)CC3)c2n1 (stereo not given),64% (active),1%,-1%,93% (active),inactive,inactive,inactive,inactive
Nc1cccc(CNCc2cccc(-c3cccc(-c4nc5ccc(F)cc5[nH]4)c3)c2)c1,82% (active),5%,-4%,102% (active),inactive,inactive,inactive,inactive
O=C(Cn1nc(Br)nc1[N+](=O)[O-])NCC1CCCCC1,57% (active),-8%,-5%,96% (active),inactive,inactive,inactive,inactive
CC(=O)c1cccc(NC(=O)c2ccc(Cl)c(S(=O)(=O)N3CCc4ccccc43)c2)c1,11%,13%,0%,93% (active),inactive,inactive,inactive,inactive
O=C(NCCCCN1CCN(c2ccc3c(c2)CCC3)CC1)c1ccc(NC(=O)c2ccc(Cl)cc2)cc1,35%,38%,2%,98% (active),inactive,inactive,inactive,inactive
O=C(c1cc(C(=O)Nc2ccccc2F)c(=O)n(-c2ccccc2F)c1)c1cc(Cl)ccc1O,80% (active),2%,5%,98% (active),inactive,inactive,inactive,inactive
CN1CC[C@@H](Oc2cc(CNC(=O)c3ccc(-c4ccc(Cl)cc4)s3)ccc2C(F)(F)F)C1,64% (active),40%,2%,93% (active),inactive,inactive,inactive,inactive
CC(C)Oc1cc2c(cc1NS(=O)(=O)c1ccc(-c3cccs3)cc1)CCN(C)CC2,9%,9%,-4%,88% (active),inactive,inactive,inactive,inactive
O=C(/C=C/c1ccc(Cl)c(Cl)c1)NCCCCCCN1CCN(C(=O)Nc2ccc(Cl)c(Cl)c2)CC1,0%,23%,-1%,88% (active),inactive,inactive,inactive,inactive
NC(=NCc1ccccc1)Nc1cccc(Cc2ccccc2)n1,52% (active),57% (active),0%,85% (active),inactive,inactive,inactive,inactive
C[C@H](NCCC1CCC(NC(=O)N[C@H](C)C(O)(c2ccccc2)c2ccccc2)CC1)c1cccc2ccccc12 (stereo not given in full),58% (active),43%,-2%,86% (active),inactive,inactive,inactive,inactive
CN1N=C2c3ccccc3CCC2C1c1ccc(C#N)cc1 (stereo not given),85% (active),-9%,2%,95% (active),inactive,inactive,inactive,inactive
CCNc1cc(C)nc(Nc2ccc(NC(=O)c3ccccc3Cl)cc2)n1,52% (active),48%,-2%,100% (active),inactive,inactive,inactive,inactive
O=[N+]([O-])c1cccc(NC(=S)N2CCCN(Cc3ccc(F)cc3F)CC2)c1,98% (active),5%,-1%,99% (active),inactive,inactive,inactive,inactive
COc1cccc2cc(C(=O)N[C@@H](CC(C)C)C(=O)N[C@H](/C=N/N3CCCC3=O)Cc3ccccc3)oc12,80% (active),5%,5%,96% (active),inactive,inactive,inactive,inactive
